# Experimental data reported in PubChem BioAssay.
# Values without a mark were called inactive. The rule behind the calls is not given here.
# Target: Pantothenate synthetase (Mycobacterium tuberculosis (strain ATCC 25618 / H37Rv)) (UniProt P9WIL5)
# Assay: Recombinant Mtb pantothenate synthetase (PanC) inhibitors, coupled enzyme, confirmatory (AID 375);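 note: 0% = full reaction with vehicle and 100% = no enzyme background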
# Conditions: coupled enzyme assay; at 10 µM, stronger effect = higher value
# Pantothenate synthetase (Mycobacterium tuberculosis (strain ATCC 25618 / H37Rv)), sequence (P9WIL5 whole entry, looked up): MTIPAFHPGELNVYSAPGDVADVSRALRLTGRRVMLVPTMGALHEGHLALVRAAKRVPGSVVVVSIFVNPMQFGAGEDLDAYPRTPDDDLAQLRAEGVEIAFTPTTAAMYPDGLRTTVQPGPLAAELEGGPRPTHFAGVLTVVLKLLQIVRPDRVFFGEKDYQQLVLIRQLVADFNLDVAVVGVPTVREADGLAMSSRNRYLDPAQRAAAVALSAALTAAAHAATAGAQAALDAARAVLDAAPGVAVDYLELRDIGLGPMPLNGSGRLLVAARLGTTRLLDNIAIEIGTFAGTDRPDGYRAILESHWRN
row,SMILES,inhibition
1,Cc1ccc(C(=O)Nc2c(C(=O)N3CCOCC3)cnn2-c2ccccc2)cc1,0%
2,CCSc1nnc(NC(=O)C(CC)(C(F)(F)F)C(F)(F)F)s1,0%
3,C=CCn1c(SCC(=O)Nc2ccccc2OC)nnc1-c1ccccn1,3%
4,c1ccc2c(-c3nc(-c4ccncc4)no3)cccc2c1,0%
5,CCCc1c(OCCCCc2nn[nH]n2)ccc(C(C)=O)c1O,0%
6,CCCCn1nnnc1SCC(=O)Nc1cccc(C)n1,1%
7,CCOC(=O)Cc1nnc(Nc2cccc(O)c2)c2ccccc12,9%
8,CCOC(=O)N1CCN(S(=O)(=O)c2cc(C)c(C)cc2C)CC1,0%
9,COc1cc(CC(=O)NCc2ccc3c(c2)OCO3)cc(OC)c1OC,1%
10,Cc1cn(C2CC3OCC3O2)c(=O)[nH]c1=O (stereo not given),0%
11,CCOc1ccccc1CN(Cc1ccco1)S(=O)(=O)c1ccc(-n2cnnn2)c(OC)c1,8%
12,O=C(Nc1ccc2c(c1)OCO2)C(c1ccccc1)N1CCC2(CC1)OCCO2 (stereo not given),0%
13,Cc1ccc(Nc2nc(N)nc(CN3CCN(Cc4ccc5c(c4)OCO5)CC3)n2)cc1,0%
14,COC(=O)c1sccc1NC(=O)c1ccncc1,6%
15,CCOC(=O)c1sc(NC(=O)CSc2n[nH]c(-c3ccccc3)n2)c(C#N)c1C,11%
16,CCC(NC(=O)Nc1cc(OC)c(OC)c(OC)c1)(C(F)(F)F)C(F)(F)F,3%
17,c1ccc2c(NC3CCCC3)nnc(NC3CCCC3)c2c1,0%
18,Nc1nonc1NC(=O)CSc1nc2ccccc2s1,0%
19,CN/C=C1\C(=O)C(C)(C)Oc2ccc3ccc(=O)oc3c21,9%
20,Cc1noc(C)c1C(=O)Nc1sc(C)c(C)c1C#N,2%

row,SMILES,inhibition
1,COCCN(CC(=O)NCc1ccccc1)C(=O)CCC(=O)Nc1ccccn1,0%
2,CCOc1ccc2nc(NC(=O)C(NS(=O)(=O)c3cccs3)C(C)C)sc2c1 (stereo not given),0%
3,COc1ccc(-c2nnn(CC(=O)c3ccc4c(c3)OCCO4)n2)cc1OC,0%
4,C=CCn1c(SCC(=O)NC23CC4CC(CC(C4)C2)C3)nc(O)cc1=O,0%
5,CCOC(=O)c1c(C)[nH]c(C)c1C(=O)COc1ccc(NC(=O)c2ccco2)cc1,1%
6,O=C(Nc1nnc(COc2ccc(F)cc2)s1)c1cccs1,5%
7,CCCC(=O)Nc1ccc(NC(=O)c2ccccc2OC)cn1,0%
8,CCSc1nnc(-c2cccs2)o1,0%
9,CCc1ccc(NC(=O)CS(=O)CC(=O)NCC2OCCc3ccccc32)cc1 (stereo not given),0%
10,O=C1CC(Sc2nnc(-c3ccccc3)o2)C(=O)N1c1ccccc1 (stereo not given),0%
11,COc1ccc(CCNC(=O)CSc2nnc(CNc3ccc(Cl)cc3)o2)cc1OC,0%
12,Cc1cccnc1-n1c(CCN2C(=O)c3ccccc3C2=O)nc2ccccc2c1=O,9%
13,N#CC1=C(N)Oc2c(ccc3cccnc23)C1c1cccnc1 (stereo not given),0%
14,COc1ccc(C2C(C#N)=C(N)OC3=C2C(=O)CC(C)C3)c(OC)c1OC (stereo not given),0%
15,Cc1ccc(S(=O)(=O)N2CCC(C(=O)NCCN3CCCCCC3)CC2)cc1,0%
16,C=CCSc1nc2c(c(=O)[nH]c(=O)n2C)n1C(C)C,0%
17,CC(C)c1nnc(NC(=O)c2cnccn2)s1,0%
18,CCCC(C)c1nnc(NC(=O)C2CCCO2)s1 (stereo not given),0%
19,COc1ccc(-n2nnnc2SCC(=O)N2CCOCC2)cc1,3%
20,COc1ccc(NC(=O)c2oc3ccccc3c2NC(=O)c2ccco2)cc1,0%
